The inhibition is the relative decrease from the control value, in per cent.

Our source for the inhibition values is PubChem BioAssay AID2071 (Sanford-Burnham Center for Chemical Genomics, 2009).

The campaign covered roughly 280,000 compounds. About 1,700 (0.61%) were called active. No stated cut-off is given here; in the data, active means inhibition mostly above about 24% (no sharp cut-off); inactive means mostly below about 32%. What follows is part of a selection rich in actives, with near analogues and random picks from the rest.

A short description of this assay: NALP1 inflammasome inhibitors in reconstituted yeast, colorimetric, S. cerevisiae, triplicate retest (AID 2071). The following applies: S. cerevisiae NALP1/ASC/caspase-1 growth, X-gal OD620, 72 h, stronger effect = higher value.

`COc1ccc(C(=O)NCC(=O)N/N=C/c2cccnc2)cc1`: the inhibition (at 10 µM unless noted) is -23.5% (inactive).
Take `CC(C)[C@@H]1COC(c2cccc(C3=N[C@H](C(C)C)CO3)c2)=N1`: for the setting “at 10 µM unless noted”, the inhibition is 10.4% (inactive).
As for `COc1ccc(C(C[N+](=O)[O-])n2nc(C)cc2C)cc1` (stereo not drawn), the inhibition (at 10 µM unless noted) was 103% (active).
Consider `COc1ccc(C(=O)CSc2nc(C)cc(C)n2)cc1[N+](=O)[O-]`, for which the inhibition (at 10 µM unless noted) is -10% (inactive).
On to `COc1ccc(OCc2cn3c(C)cc(C)nc3n2)cc1`, for which the inhibition (at 10 µM unless noted) is 22.5% (inactive).
In the case of `CN(Cc1cnccn1)C(=O)c1cc(COc2cccc(C(F)(F)F)c2)on1`, the inhibition (at 10 µM unless noted) was -7.1% (inactive).
Same read-out and setting: under `S=C(Nc1cccc(Cl)c1)Nc1ccc2c(c1)OCCO2` stands 2% (inactive); under `Cc1cccc(C)c1NC(=O)c1ccc(CN2CCc3ccccc3C2)cc1`, 29.1% (active); under `Cc1ccc(NC(=O)CN2CCc3ccccc3C2)cc1`, -0.6% (inactive).
On the same count and under the same terms, under `CN(c1cccc(NC(=O)c2ccc(CN3CCc4ccccc4C3)cc2)c1)S(C)(=O)=O` stands -14.2% (inactive); under `CCOC(=O)c1ccc(NC(=O)c2cccnc2)cc1`, 16.3% (inactive).
In the case of `S=C(Nc1ccc(Cl)cc1Cl)N1CCCC1`, the inhibition (at 10 µM unless noted) was 11% (inactive).
For the compound `O=C(CCCNS(=O)(=O)c1cccc2nsnc12)NCCN1CCN(c2ccccc2F)CC1`, the inhibition (at 10 µM unless noted) is 8.8% (inactive).
Turning to `CCC(=O)N1CCc2cc(S(=O)(=O)CCC(=O)N3CCN(c4ccccc4F)CC3)ccc21`, the inhibition (at 10 µM unless noted) is 32% (inactive).
For `O=C(CCS(=O)(=O)c1cccc2nsnc12)N1CCN(c2ccccc2F)CC1`, the inhibition (at 10 µM unless noted) was 42.9% (active).
Regarding `CN(C(=O)c1cc2c(=O)n3ccccc3nc2s1)C1CCCCC1`, for the setting “at 10 µM unless noted”, the inhibition was 4.6% (inactive).
On to `CC(=O)NCCNC(=O)c1cc(-c2cccc3ccccc23)nc2ccccc12`, for which the inhibition (at 10 µM unless noted) was 0.4% (inactive).
`C=CCOc1cccc(C2C(C(=O)c3ccc(C)o3)=C(O)C(=O)N2CCCn2ccnc2)c1` (stereo not drawn): the inhibition (at 10 µM unless noted) was 13.4% (inactive).
For the compound `O=C(CNC(=O)c1ccc(F)cc1)c1ccccc1`, the inhibition (at 10 µM unless noted) is 3.2% (inactive).
In the case of `O=C(NCc1cccc(Cl)c1)C1CCC(=O)N(C2CC2)C1` (stereo not drawn), for the setting “at 10 µM unless noted”, the inhibition is 15.1% (inactive).
Turning to `O=C(C1CCC(=O)N(C2CC2)C1)N1CCN(c2ccc(Cl)cc2)CC1` (stereo not drawn), the inhibition (at 10 µM unless noted) is 26.5% (active).
On to `O=C(C1CC(=O)N(C2CCCCC2)C1)N1CCN(c2ccccc2)CC1` (stereo not drawn), for which the inhibition (at 10 µM unless noted) was 4.2% (inactive).
Consider `O=C(NCc1ccccc1)C(=O)NCC1OCCN1S(=O)(=O)c1ccc(Br)cc1` (stereo not drawn), for which the inhibition (at 10 µM unless noted) was 8% (inactive).
Consider `CN(C)c1nc(Nc2ccc(Cl)c(Cl)c2)nc(N(C)C)n1`, for which, under “at 10 µM unless noted”, the inhibition is 14.2% (inactive).
Consider `OCCNc1nc(Nc2ccc(Cl)c(Cl)c2)nc2ccccc12`, for which, under “at 10 µM unless noted”, the inhibition was 31.9% (active).
For the compound `Nc1nc(Nc2ccccc2)nc(NCCO)c1[N+](=O)[O-]`, the inhibition (at 10 µM unless noted) is 2.9% (inactive).
On to `O=S(=O)(NC1CC2CCC1C2)c1ccc(Cl)cc1` (stereo not drawn), for which the inhibition (at 10 µM unless noted) was -6% (inactive).
For `Cc1ccc2c(C)c(C(=O)N3CCN(c4ccncc4)CC3)oc2c1C`, under “at 10 µM unless noted”, the inhibition is 12.6% (inactive).
Turning to `COc1cc(CN2CCCC(C(=O)c3ccc(SC)cc3)C2)cc(Cl)c1O` (stereo not drawn), the inhibition (at 10 µM unless noted) was 19.3% (inactive).
On to `COc1ccc(S(=O)(=O)N2CCN(C)CC2)c(C)c1`, for which, under “at 10 µM unless noted”, the inhibition was 26.4% (inactive).
Regarding `COc1ccc(C)cc1Nc1n[n+](-c2ccccc2)c(-c2cccc(Cl)c2Cl)s1`, the inhibition (at 10 µM unless noted) was 19.6% (inactive).
With `CCOC(=O)/C(C#N)=C/c1ccc(N2CCCCC2)cc1`, under “at 10 µM unless noted”, the inhibition was 6.6% (inactive).
For `Cc1ccccc1C(=O)Nc1ccc(N2CCCCCC2)cc1`, under “at 10 µM unless noted”, the inhibition was 1.4% (inactive).
Regarding `O=C1C=CC(=O)N1c1ccc(N2CCCCC2)cc1`, the inhibition is 45.6% (active) (at 10 µM) and 114% (triplicate retest, at 20 µM).
Regarding `CCOc1c2ccc(C(=O)NCc3ccc(OC(F)(F)F)cc3)cc2nn1C`, the inhibition (at 10 µM unless noted) was 14.9% (inactive).
For the compound `CCCn1nc2cc(C(=O)NCc3ccccc3)ccc2c1OCC`, where the note is “at 10 µM unless noted”, the inhibition was 34.5% (active).
For the compound `CCOc1c2ccc(C(=O)NCc3ccc4c(c3)OCO4)cc2nn1C`, under “at 10 µM unless noted”, the inhibition is 30.5% (inactive).
As to `CCc1noc(C)c1C(=O)N1CCCC(N2CCN(c3ccc(F)cc3)CC2)C1` (stereo not drawn), for the setting “at 10 µM unless noted”, the inhibition is 15% (inactive).
Still for that read-out and setting: under `CCOc1ccc(-n2c(SCC(N)=O)nnc2-c2ccco2)cc1` stands 7.9% (inactive).
For the compound `Oc1c(Cl)cc(Cl)c(Cl)c1Cc1c(O)c(Cl)cc(Cl)c1Cl`, the inhibition reads like this: (at 10 µM) 121% (active); (triplicate retest, at 20 µM) 100%.
Consider `Cc1cc(S(=O)(=O)NCC(C)C)ccc1OCC(=O)NC1CC1`, for which the inhibition (at 10 µM unless noted) was 13.3% (inactive).
On the same count and under the same terms, under `Cn1c(=O)oc2cc(S(=O)(=O)N3CCC(C(=O)Nc4ccc(OC(F)(F)F)cc4)CC3)ccc21` stands 22.5% (active).
Consider `Cc1ccc2nc(NC(=O)C3CCN(S(=O)(=O)c4ccc5c(c4)oc(=O)n5C)CC3)sc2c1`, for which the inhibition (at 10 µM unless noted) was 0.1% (inactive).
The same measure, in the same setting: under `COc1ccc(NC(=O)C2CCN(S(=O)(=O)c3ccc4[nH]c(=O)oc4c3)CC2)c(OC)c1` stands -45% (inactive); under `COCCCNC(=S)N(CCN(C)C)Cc1cc2cc3c(cc2[nH]c1=O)OCCO3`, 8.7% (inactive); under `COc1ccc(C(=O)Nc2ccnn2C2CCN(Cc3ccncc3)CC2)cc1`, 14.9% (inactive).
